Source: PubChem BioAssay AID1159580 (chemical genetic matrix, 2015)
Among all 5,500 compounds or so, about 2,000 (36%) were called active. Another 18% or so got no clear call; they are omitted. No stated cut-off is given here; in the data, active means normalized growth mostly below about 0.91 (no sharp cut-off); inconclusive means no clear call, values can overlap the other calls; inactive means mostly above about 0.92. The list shows a part of the results.

Assay: chemical genetic growth profiling, strain panel (AID 1159580);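 further: tested at 20 µM; growth read once vehicle control cultures reached saturation at 30 °C; 1 = growth at the plate median or of vehicle wells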
Conditions: S. cerevisiae deletion strains, growth OD

Measured: normalized growth

Cc1nc(C(F)(F)F)c(C(=O)O/N=C(/N)c2ccc(Cl)cc2)s1
inactive: locus YAR019C, strain CDC15, stronger effect = lower value 0.98 | locus YBL105C, strain PKC1, stronger effect = lower value 0.975 | locus YBR135W, strain CKS1, stronger effect = lower value 0.98 | locus YBR136W, strain MEC1, stronger effect = lower value 0.968 | locus YBR160W, strain CDC28, stronger effect = lower value 0.983 | locus YDL017W, strain CDC7, stronger effect = lower value 0.988 | locus YDL028C, strain MPS1, stronger effect = lower value 0.974 | locus YDL101C, strain DUN1, stronger effect = lower value 0.994 | locus YDL108W, strain KIN28, stronger effect = lower value 0.98 | locus YDL132W, strain cdc53, stronger effect = lower value 0.997 | locus YDL214C, strain PRR2, stronger effect = lower value 0.967 | locus YDR052C, strain DBF4, stronger effect = lower value 0.988 | locus YDR054C, strain cdc34, stronger effect = lower value 1 | locus YDR226W, strain ADK1, stronger effect = lower value 0.991 | locus YDR477W, strain SNF1, stronger effect = lower value 0.942 | locus YER123W, strain YCK3, stronger effect = lower value 0.92 | locus YER133W, strain GLC7, stronger effect = lower value 0.942 | locus YFL009W, strain cdc4, stronger effect = lower value 0.974 | locus YFL029C, strain CAK1, stronger effect = lower value 0.983 | locus YFR003C, strain YPI1, stronger effect = lower value 0.982 | locus YFR019W, strain FAB1, stronger effect = lower value 0.938 | locus YFR028C, strain CDC14, stronger effect = lower value 0.98 | locus YGR040W, strain KSS1, stronger effect = lower value 0.941 | locus YGR052W, strain FMP48, stronger effect = lower value 0.952 | locus YGR092W, strain DBF2, stronger effect = lower value 0.933 | locus YHR030C, strain SLT2, stronger effect = lower value 0.999 | locus YHR079C, strain IRE1, stronger effect = lower value 0.83 | locus YHR082C, strain KSP1, stronger effect = lower value 1.14 | locus YHR205W, strain SCH9, stronger effect = lower value 0.921 | locus YIL147C, strain SLN1, stronger effect = lower value 0.978 | locus YJL095W, strain BCK1, stronger effect = lower value 0.818 | locus YJL128C, strain PBS2, stronger effect = lower value 0.978 | locus YJL157C, strain FAR1, stronger effect = lower value 0.952 | locus YJR016C, strain ILV3, stronger effect = lower value 0.984 | locus YJR066W, strain TOR1 (second series), stronger effect = lower value 0.926 | locus YJR066W, strain TOR1, stronger effect = lower value 1.06 | locus YKL048C, strain ELM1, stronger effect = lower value 1 | locus YKL067W, strain YNK1, stronger effect = lower value 0.974 | locus YKL101W, strain HSL1, stronger effect = lower value 0.983 | locus YKL193C, strain SDS22, stronger effect = lower value 0.954 | locus YKL203C, strain TOR2, stronger effect = lower value 1.03 | locus YLR133W, strain CKI1, stronger effect = lower value 0.948 | locus YLR403W, strain SFP1, stronger effect = lower value 0.905 | locus YML070W, strain DAK1, stronger effect = lower value 0.939 | locus YMR001C, strain CDC5, stronger effect = lower value 0.973 | locus YMR205C, strain PFK2 (second series), stronger effect = lower value 0.941 | locus YMR277W, strain FCP1, stronger effect = lower value 0.974 | locus YNL006W, strain LST8, stronger effect = lower value 0.985 | locus YNL020C, strain ARK1, stronger effect = lower value 0.945 | locus YNL161W, strain CBK1, stronger effect = lower value 0.984 | locus YNL183C, strain NPR1, stronger effect = lower value 0.876 | locus YNL207W, strain RIO2, stronger effect = lower value 0.972 | locus YNL222W, strain SSU72, stronger effect = lower value 0.977 | locus YNL307C, strain MCK1 (second series), stronger effect = lower value 0.963 | locus YOL078W, strain AVO1, stronger effect = lower value 0.97 | locus YOL136C, strain PFK27, stronger effect = lower value 0.946 | locus YOR061W, strain CKA2, stronger effect = lower value 0.948 | locus YOR119C, strain RIO1, stronger effect = lower value 0.983 | locus YOR231W, strain MKK1, stronger effect = lower value 0.831 | locus YOR329C, strain SCD5, stronger effect = lower value 0.974 | locus YPL031C, strain PHO85, stronger effect = lower value 0.947 | locus YPL153C, strain RAD53, stronger effect = lower value 0.937 | locus YPL204W, strain HRR25, stronger effect = lower value 0.921 | locus YPL209C, strain IPL1, stronger effect = lower value 0.982 | locus YPR025C, strain CCL1, stronger effect = lower value 0.993 | locus YPR106W, strain ISR1, stronger effect = lower value 0.987 | locus YPR111W, strain DBF20, stronger effect = lower value 0.976 | strain NNK1, stronger effect = lower value 0.995 | strain TSCII, stronger effect = lower value 0.974
active: locus YLR113W, strain HOG1, stronger effect = lower value 0.79 | locus YPL256C, strain CLN2, stronger effect = lower value 0.795
